Results on seven compounds are retold here after PubChem BioAssay.

Broadly, the inhibition is the relative decrease from the control value, in per cent.

The source made the active and inactive calls.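 The calls were made as follows, unless noted: active = differentiation response of at least 50%, scaled between solvent and reference control, from cells with both markers; inactive = the rest.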

Experiment [1] can be described thus: inhibitors of CD8+ T cell-vesicle binding, pilot screen, LFA-1/ICAM-1 modulator project, MLPCN validation set, flow cytometry (AID 2523;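 active = response below a set limit, under 55% cells CD8-positive and vesicle-bound, and CD8 cells' 90th-percentile brightness under 279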;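 as to vesicle binding response: mean PE anti-B7-1 fluorescence of CD8+ cells relative to row control; 100% = QL9-loaded vesicles with DMSO vehicle in the same plate row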). The following applies: 2C mouse CD8+ T cells, at 7 µM, stronger effect = lower value; double positive events: measured here: CD8+/vesicle+ event percentage.
In experiment [2] the target is Integrin beta-1 (Homo sapiens) + Integrin alpha-4 (Homo sapiens) (UniProt P13612+P05556). In words: inhibition of HUTS-21 binding to VLA-4, pilot screen, VLA-4 allosteric modulator project, U937 cells, HUTS-21 mAb, flow cytometry, validation set (AID 2674;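 active = inhibition above 50%, about 3 SD of the validation set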;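 also: antibody binding induced by the VLA-4 ligand LDV present at three times its Kd; 0% = LDV ligand with antibody and no compound and 100% = antibody without LDV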). The note with it: HUTS-21 LIBS mAb binding, at 6.7 µM, stronger effect = higher value, binding induced by LDV ligand.
Integrin beta-1 (Homo sapiens) + Integrin alpha-4 (Homo sapiens), sequence (P05556 whole entry, looked up): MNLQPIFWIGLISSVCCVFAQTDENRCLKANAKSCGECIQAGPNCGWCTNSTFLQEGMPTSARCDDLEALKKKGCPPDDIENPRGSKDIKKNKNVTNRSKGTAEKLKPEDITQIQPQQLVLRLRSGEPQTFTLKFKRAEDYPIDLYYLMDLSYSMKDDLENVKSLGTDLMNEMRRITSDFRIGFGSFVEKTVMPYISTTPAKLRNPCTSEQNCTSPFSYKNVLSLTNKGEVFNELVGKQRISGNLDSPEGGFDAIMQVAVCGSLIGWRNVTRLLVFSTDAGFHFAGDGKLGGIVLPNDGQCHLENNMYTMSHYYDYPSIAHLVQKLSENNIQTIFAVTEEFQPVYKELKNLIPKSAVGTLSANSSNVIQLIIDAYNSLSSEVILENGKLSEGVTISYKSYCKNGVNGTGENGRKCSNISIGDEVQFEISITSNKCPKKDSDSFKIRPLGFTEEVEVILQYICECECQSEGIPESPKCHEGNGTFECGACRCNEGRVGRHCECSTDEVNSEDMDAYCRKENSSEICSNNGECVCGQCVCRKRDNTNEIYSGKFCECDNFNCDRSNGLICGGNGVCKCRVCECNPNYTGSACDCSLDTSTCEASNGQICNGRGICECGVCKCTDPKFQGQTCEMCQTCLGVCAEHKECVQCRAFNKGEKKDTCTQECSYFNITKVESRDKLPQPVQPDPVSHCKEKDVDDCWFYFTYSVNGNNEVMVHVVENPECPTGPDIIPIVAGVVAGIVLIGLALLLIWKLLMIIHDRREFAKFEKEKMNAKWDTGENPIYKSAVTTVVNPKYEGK
Integrin beta-1 (Homo sapiens) + Integrin alpha-4 (Homo sapiens), sequence (P13612 whole entry, looked up): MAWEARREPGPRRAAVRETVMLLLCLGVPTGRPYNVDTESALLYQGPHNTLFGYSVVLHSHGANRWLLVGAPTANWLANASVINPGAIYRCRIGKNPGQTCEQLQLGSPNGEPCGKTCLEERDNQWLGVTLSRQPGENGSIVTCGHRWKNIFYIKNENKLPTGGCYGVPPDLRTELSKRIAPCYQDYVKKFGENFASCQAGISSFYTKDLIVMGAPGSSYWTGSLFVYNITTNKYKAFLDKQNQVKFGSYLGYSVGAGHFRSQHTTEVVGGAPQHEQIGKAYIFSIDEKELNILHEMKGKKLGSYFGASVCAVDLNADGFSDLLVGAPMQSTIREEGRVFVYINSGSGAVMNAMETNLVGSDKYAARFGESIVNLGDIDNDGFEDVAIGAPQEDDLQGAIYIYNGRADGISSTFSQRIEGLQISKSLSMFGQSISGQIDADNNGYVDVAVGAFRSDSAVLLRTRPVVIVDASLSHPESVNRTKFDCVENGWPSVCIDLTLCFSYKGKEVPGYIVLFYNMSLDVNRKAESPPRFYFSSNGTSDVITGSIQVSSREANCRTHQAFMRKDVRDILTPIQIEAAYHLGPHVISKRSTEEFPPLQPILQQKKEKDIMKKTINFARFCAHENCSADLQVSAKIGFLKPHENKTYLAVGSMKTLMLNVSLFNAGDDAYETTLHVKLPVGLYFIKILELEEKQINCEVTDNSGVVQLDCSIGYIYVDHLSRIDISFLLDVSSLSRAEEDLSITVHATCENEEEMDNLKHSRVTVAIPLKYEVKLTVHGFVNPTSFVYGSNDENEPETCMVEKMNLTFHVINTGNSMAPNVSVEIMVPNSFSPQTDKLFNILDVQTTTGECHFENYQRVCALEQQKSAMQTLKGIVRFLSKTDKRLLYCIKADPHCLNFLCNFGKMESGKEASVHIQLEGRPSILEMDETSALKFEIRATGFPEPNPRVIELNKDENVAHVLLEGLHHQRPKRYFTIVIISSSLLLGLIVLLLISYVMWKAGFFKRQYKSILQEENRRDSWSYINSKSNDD
Experiment [3] is described as follows: superoxide lowering in aged yeast cells, pilot screen, validation compound set (AID 2706;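 active = superoxide response below 65% of plate, a cut near 3 SD across the whole screen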;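 also: yeast exposed to compound for one week at 30 degrees C before staining; 100% = mean of all compound wells on the same plate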). The following applies: S. cerevisiae aging, superoxide DHE fluorescence; at 10 µM, stronger effect = lower value.
Experiment [4] deals with Beta-adrenergic receptor kinase 1 (Homo sapiens) (UniProt P25098). In words: GRK2 binders displacing RNA aptamer, biochemical, validation, human GRK2, bead flow cytometry (AID 488806;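 active = aptamer binding inhibition above 30%, about 3 SD of noise from non-fluorescent compounds; inactive = inhibition at or below 30%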). The following applies: bead-bound GRK2, FAM-aptamer displacement, at 10 µM, stronger effect = higher value. Background: A flow cytometer gives signals particle by particle.
Beta-adrenergic receptor kinase 1 (Homo sapiens), sequence (P25098 whole entry, looked up): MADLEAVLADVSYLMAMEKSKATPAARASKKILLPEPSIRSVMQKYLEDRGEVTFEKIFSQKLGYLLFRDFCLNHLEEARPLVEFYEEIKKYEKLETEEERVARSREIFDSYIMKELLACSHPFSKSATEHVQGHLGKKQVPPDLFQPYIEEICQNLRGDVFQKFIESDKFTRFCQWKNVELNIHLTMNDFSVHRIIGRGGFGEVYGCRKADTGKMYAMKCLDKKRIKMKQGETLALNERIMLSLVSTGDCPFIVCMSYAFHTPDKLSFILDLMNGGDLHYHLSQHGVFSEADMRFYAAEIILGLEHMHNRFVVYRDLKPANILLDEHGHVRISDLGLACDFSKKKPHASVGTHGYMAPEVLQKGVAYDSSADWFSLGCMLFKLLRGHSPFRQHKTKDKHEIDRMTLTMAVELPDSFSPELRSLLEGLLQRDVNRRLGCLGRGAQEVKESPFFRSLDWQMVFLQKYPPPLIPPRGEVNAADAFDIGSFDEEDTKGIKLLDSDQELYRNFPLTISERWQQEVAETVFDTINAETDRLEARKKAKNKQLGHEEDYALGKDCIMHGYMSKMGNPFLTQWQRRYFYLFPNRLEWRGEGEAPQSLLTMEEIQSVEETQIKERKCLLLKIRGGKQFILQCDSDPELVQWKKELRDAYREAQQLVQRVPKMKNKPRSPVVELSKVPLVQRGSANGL
Experiment [5] addresses AP-2 complex subunit beta (Homo sapiens) (UniProt P63010). The experiment in a line: inhibitors of arrestin peptide binding to AP2, pilot screen, biochemical, validation set, GST-AP2 beads, flow cytometry (AID 504541;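 active = inhibition above 54%, about 3 SD of non-fluorescent compounds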;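 also: AP2 carries R879A mutation and is captured from E. coli lysate; bead-bound FITC arrestin peptide fluorescence measuring arrestin peptide binding to AP2; 0% = DMSO wells and 100% = excess unlabeled arrestin peptide control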). The following applies: FITC arrestin peptide, at 10 µM, stronger effect = higher value, AP2 beta2 appendage fragment, R879A mutant.
Experiment [6] in a line: yeast V-ATPase proton transport modulators, S. cerevisiae, pHLuorin, HTS validation (AID 504600; in the data active = response above about 15%;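 also: plate controls were DMSO for no effect and reference compound for full effect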). The following applies: S. cerevisiae pHLuorin cytosolic pH, at 10 µM, stronger effect = higher value.
In experiment [7] the test system is anti-desmoglein-3 scFv antibody binding to human DSG3. In words: inhibitors of anti-DSG3 scFv binding to DSG3, pilot screen, biochemical, validation compound set, bead-based, flow cytometry (AID 588368;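 active = binding below the plate cutoff, the plate median minus 3 SD, with a reading above zero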;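 also: signal is the median channel fluorescence of bead-bound GFP antibody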). The note with it: Protein G beads, DSG3-Fc, scFv-GFP binding, at 10 µM, stronger effect = lower value.
A short description of experiment [8]: inhibitors of fungal efflux pumps CDR1, CDR2, MDR1, pilot screen, validation compound set, multiplex, phenotypic (AID 588506;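 active = efflux inhibition above 0.42, the validation set average plus 4 SD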;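 also: Nile Red retained in cells so higher fluorescence means more efflux inhibition; 0 = negative control wells and 1 = enniatin B 25 µM full block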). The following applies: S. cerevisiae pump-expressing triplex, Nile Red efflux flow cytometry; at 10 µM; stronger effect = higher value; the pumps come from Candida albicans.
The target in experiment [9] is ATP-binding cassette sub-family B member 6 (Homo sapiens) (UniProt Q9NP58). The experiment in a line: ABCB6 transporter inhibitors, pilot screen, K562-ABCB6 cells, flow cytometry, validation set (AID 588550;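 active = inhibition above the screen-wide mean plus 3 SD, about 51%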;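 also: 0% = DMSO wells and 100% = benzethonium chloride 70 µM positive control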). The following applies: K562-ABCB6 porphyrin accumulation, 1 h, at 10 µM, stronger effect = higher value.
ATP-binding cassette sub-family B member 6 (Homo sapiens), sequence (Q9NP58 whole entry, looked up): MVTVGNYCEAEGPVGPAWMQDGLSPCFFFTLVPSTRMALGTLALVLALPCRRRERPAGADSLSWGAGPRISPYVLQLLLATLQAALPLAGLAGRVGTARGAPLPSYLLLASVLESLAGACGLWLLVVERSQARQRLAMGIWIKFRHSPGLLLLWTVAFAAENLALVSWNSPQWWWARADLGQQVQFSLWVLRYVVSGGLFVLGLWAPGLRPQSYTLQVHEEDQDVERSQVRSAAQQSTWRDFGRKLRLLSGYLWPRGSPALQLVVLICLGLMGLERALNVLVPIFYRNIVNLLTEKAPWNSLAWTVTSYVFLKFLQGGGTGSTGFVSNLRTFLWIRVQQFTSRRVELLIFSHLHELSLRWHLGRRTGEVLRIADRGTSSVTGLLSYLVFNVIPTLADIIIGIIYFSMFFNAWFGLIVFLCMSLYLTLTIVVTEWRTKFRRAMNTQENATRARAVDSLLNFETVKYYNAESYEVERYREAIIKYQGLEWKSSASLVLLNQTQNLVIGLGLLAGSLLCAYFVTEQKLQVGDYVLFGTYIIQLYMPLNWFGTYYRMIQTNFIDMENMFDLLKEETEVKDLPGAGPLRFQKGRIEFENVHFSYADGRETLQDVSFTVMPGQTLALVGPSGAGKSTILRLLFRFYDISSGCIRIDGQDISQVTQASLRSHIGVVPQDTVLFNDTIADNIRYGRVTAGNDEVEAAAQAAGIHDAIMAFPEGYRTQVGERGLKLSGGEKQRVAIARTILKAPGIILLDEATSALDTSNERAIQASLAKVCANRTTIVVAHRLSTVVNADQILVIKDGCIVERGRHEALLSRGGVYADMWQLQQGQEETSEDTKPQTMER
The nature of experiment [10]: promoters of myeloid differentiation in arrested cells, primary screen, cell-based, GFP/MAC1 double positive, flow cytometry, validation set (AID 588685).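 Also: compound exposure lasts four days before antibody staining and flow analysis; 0% = DMSO wells and 100% = 5 µM fulvestrant positive control.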 The note with it: ER-HoxA9 marrow cells, stronger effect = higher value, normalized: vehicle 0, fulvestrant 100.

AP-2 complex subunit beta (Homo sapiens), sequence (P63010 whole entry, looked up, the tested form may be a part, one chain of several): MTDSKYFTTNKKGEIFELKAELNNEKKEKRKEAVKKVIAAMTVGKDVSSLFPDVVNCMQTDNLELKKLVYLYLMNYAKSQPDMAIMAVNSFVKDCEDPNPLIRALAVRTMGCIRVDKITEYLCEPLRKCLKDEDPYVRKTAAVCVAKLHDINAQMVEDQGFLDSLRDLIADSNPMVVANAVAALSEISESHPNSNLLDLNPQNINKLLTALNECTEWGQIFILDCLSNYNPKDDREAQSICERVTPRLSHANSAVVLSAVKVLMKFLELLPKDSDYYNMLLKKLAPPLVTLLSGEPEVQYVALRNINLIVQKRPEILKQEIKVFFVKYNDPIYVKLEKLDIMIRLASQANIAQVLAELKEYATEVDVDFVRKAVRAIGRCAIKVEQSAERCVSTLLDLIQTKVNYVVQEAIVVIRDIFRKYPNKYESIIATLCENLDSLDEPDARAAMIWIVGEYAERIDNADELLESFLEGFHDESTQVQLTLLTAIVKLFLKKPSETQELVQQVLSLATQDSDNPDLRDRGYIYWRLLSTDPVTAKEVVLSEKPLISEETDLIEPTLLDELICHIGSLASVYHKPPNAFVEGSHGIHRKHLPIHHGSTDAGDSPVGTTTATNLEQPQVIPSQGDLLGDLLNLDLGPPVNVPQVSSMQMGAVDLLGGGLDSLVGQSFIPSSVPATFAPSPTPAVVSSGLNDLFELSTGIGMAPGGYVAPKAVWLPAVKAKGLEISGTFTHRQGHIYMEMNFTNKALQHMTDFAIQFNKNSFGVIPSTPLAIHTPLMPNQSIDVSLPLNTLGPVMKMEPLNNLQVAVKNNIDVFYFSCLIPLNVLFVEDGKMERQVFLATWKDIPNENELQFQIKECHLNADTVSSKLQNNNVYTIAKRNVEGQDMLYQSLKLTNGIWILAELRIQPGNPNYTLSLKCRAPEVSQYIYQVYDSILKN

In [1], `CC12CCC(C(=O)Nc3ccccc3Br)(C/C1=N\O)C2(C)C` (configuration not stated) displayed a double positive events of 58.3%. Moreover, the vesicle binding response in experiment [1] was 154% (inactive). Moreover, the inhibition was -6.77% (inactive) in experiment [2], -0.26% (inactive) in [5] and 9% (inactive) in [9]. In addition, the superoxide response (% of plate) in experiment [3] was 92.2% (inactive). For the same compound, in experiment [4], the aptamer binding inhibition is 3% (inactive). The response in experiment [6] was 2.28% (inactive). Moreover, in [7], the binding (% of control) was 96% (inactive). In addition, in experiment [8], the efflux inhibition (fraction of control) was -0.12 (inactive). Also, the differentiation response in experiment [10] was -9.89% (inactive).
In experiment [1], `Nc1ncnc2c1ncn2C1OC(CO)C(O)C1O` (configuration not stated) displayed a double positive events of 48.3%. Moreover, the vesicle binding response in experiment [1] is 175% (inactive). In addition, the inhibition was -6.77% (inactive) in experiment [2], -4.3% (inactive) in experiment [5] and 5% (inactive) in experiment [9]. Besides, the superoxide response (% of plate) in experiment [3] was 102% (inactive). Also, in experiment [4], the aptamer binding inhibition is 3% (inactive). Besides, in experiment [6], the response was 0.12% (inactive). The binding (% of control) in experiment [7] is 110% (inactive). In addition, the efflux inhibition (fraction of control) in [8] is -0.01 (inactive). Also, the differentiation response in experiment [10] was -18% (inactive).
In turn, `Oc1[nH]c2ccccc2c1N=Nc1ccccc1` came in with a double positive events in experiment [1] of 49.4%. In addition, the vesicle binding response in experiment [1] was 168% (inactive). Besides, the inhibition in [2] is 9.09% (inactive); in [5], -8.96% (inactive); in experiment [9] it was 10% (inactive). Also, the superoxide response (% of plate) in experiment [3] was 104% (inactive). Further, the aptamer binding inhibition in [4] was 3% (inactive). Also, in experiment [6], the response is -2.64% (inactive). Also, in [7], the binding (% of control) is 103% (inactive). In experiment [8], the efflux inhibition (fraction of control) was -0.35 (inactive). Besides, the differentiation response in [10] was -8.27% (inactive).
As to `COc1ccc(CNC(=O)c2cc3c(=O)n4ccccc4nc3n(Cc3cccnc3)c2=N)cc1`, in [1], the double positive events was 60.5%. Moreover, in experiment [1], the vesicle binding response was 131% (inactive). Further, the inhibition in experiment [2] was -2.11% (inactive); in experiment [5], -0.26% (inactive); in experiment [9] it was 4% (inactive). The superoxide response (% of plate) in [3] is 92.2% (inactive). Further, the aptamer binding inhibition in experiment [4] was -6% (inactive). Also, in experiment [6], the response is 3.99% (inactive). Further, the binding (% of control) in [7] was 112% (inactive). The efflux inhibition (fraction of control) in experiment [8] is 0.22 (inactive). In addition, in [10], the differentiation response is -9.89% (inactive).
With `N=c1ccn(CC(=O)NC(N)=O)c2ccccc12`, the double positive events in [1] worked out at 55.8%. In addition, the vesicle binding response in [1] is 241% (inactive). In addition, the inhibition in experiment [2] is 12.8% (inactive); in experiment [5] it was 8.55% (inactive); in [9], -15% (inactive). In experiment [3], the superoxide response (% of plate) was 99.5% (inactive). Moreover, in [4], the aptamer binding inhibition is 4% (inactive). Also, the response in [6] is 14.2% (inactive). The binding (% of control) in [7] was 95.7% (inactive). Also, in [8], the efflux inhibition (fraction of control) is -0.09 (inactive). The differentiation response in experiment [10] was -3.43% (inactive).
Compound `O=C(NC(CO)Cc1ccc([N+](=O)[O-])cc1)C(Cl)Cl` (configuration not stated) returned a double positive events in experiment [1] of 57.3%. Also, the vesicle binding response in experiment [1] was 146% (inactive). Besides, the inhibition in [2] is -11.4% (inactive); in experiment [5], 0.05% (inactive); in experiment [9], 14% (inactive). Besides, the superoxide response (% of plate) in [3] is 100% (inactive). In addition, in experiment [4], the aptamer binding inhibition was 15% (inactive). Moreover, in experiment [6], the response was 0.32% (inactive). Besides, the binding (% of control) in experiment [7] is 100% (inactive). Moreover, the efflux inhibition (fraction of control) in experiment [8] is -0.24 (inactive). Moreover, the differentiation response in experiment [10] was -24.4% (inactive).
In experiment [1], `COc1c2occc2c(OC)c2c(=O)cc(C)oc12` showed a double positive events of 48.6%. The vesicle binding response in experiment [1] is 176% (inactive). Also, the figures for the inhibition in experiment [2], in experiment [5] and in experiment [9] were 8.15% (inactive), -4.24% (inactive) and 5% (inactive), respectively. In addition, the superoxide response (% of plate) in experiment [3] was 108% (inactive). Besides, the aptamer binding inhibition in [4] was 1% (inactive). In addition, the response in experiment [6] is 3.33% (inactive). Also, in experiment [7], the binding (% of control) was 102% (inactive). Besides, the efflux inhibition (fraction of control) in experiment [8] was 0.1 (inactive). Also, the differentiation response in experiment [10] was 33.7% (inactive).
